Screening data from PubChem.
Compounds with a hit are over-represented: about 6.1% of the library has one in this group of screens.
TGFb inhibitor – inhibitors of TGF-b signaling; HepG2 CAGA-GFP TGF-b/SMAD3 reporter, GFP fluorescence, 18 h; TGF-beta stimulated, 500 pg/mL final; Potency, µM (series often up to 46.1 µM), for the others: at the highest dose activity, negative = inhibition, usual class: inhibitors; 410,000 tested, 1.2% active; AID 588855; also: % is scaled to controls: 0 for no effect and ±100 for the full control effect; nearly all actives have a fitted effect of over 65% in size
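GFP signal (ex488/em500-530) from TGF-beta-stimulated HEPG2 CAGA-GFP cells, 500 pg/mL final, 18 h at 37 degrees C in DMEM plus 1% FBS, normalized to unstimulated and DMSO-stimulated controls.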
S2 tox – viability counter-screen for ATXN expression inhibitors. S2 cells (HEK-293 line with an ATXN2-luciferase reporter) viability, CellTiter-Fluor protease fluorescence, 24 h. Potency, µM (series often up to 56.7 µM), usual class: cytotoxic. 400,000 tested, 0.49% active. AID 651635; also: nearly all actives have a fitted effect of over 40% in size
HepG2 tox – HepG2 cytotoxicity, counter-screen for TGF-b inhibitors; 410,000 tested, 0.76% active; AID 588856; Potency, µM (doses to about 46.1 µM), for the others: top-dose activity change, negative = cytotoxicity, usual class: cytotoxic; HepG2 CAGA-GFP viability, ATP luminescence, 18 h
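HepG2 CAGA-GFP cells (1000/well, DMEM with 1% FBS) received compound, then TGF-beta at 500 pg/mL final, and were incubated 18 hours at 37 degrees C. Viability was read by CellTiter-Glo luminescence. Media-only wells were set as complete cell-killing and DMSO as no toxicity.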
VP16 counter – inhibits Gal4-VP16 luciferase reporter, ROR gamma counter-screen; 310,000 tested, 3.5% active; Drosophila S2 Gal4-VP16 UAS-luciferase, luminescence, 20 h; Potency, µM (doses to about 53.6 µM), inactives show at the highest dose activity, negative = inhibition, usual class: inhibitors; AID 2546;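 also: Gal4-VP16 expression switched on by copper sulfate through the metallothionein promoter; % is scaled to controls: 0 for no effect and ±100 for the full control effect; nearly all actives have a fitted effect of over 50% in size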
RORgamma inh – blocks mouse ROR gamma transcriptional activity; Drosophila S2 Gal4-RORgamma UAS-luciferase reporter, 20 h; Potency, µM (series often up to 53.6 µM), for the others: at the highest dose activity change, negative = inhibition, most hits filed as inhibitors; 310,000 tested, 5.4% active; also: % is scaled to controls: 0 for no effect and ±100 for the full control effect; nearly all actives have a fitted effect of over 60% in size
Target sequence (P51450 whole entry, looked up, the tested form may be a part): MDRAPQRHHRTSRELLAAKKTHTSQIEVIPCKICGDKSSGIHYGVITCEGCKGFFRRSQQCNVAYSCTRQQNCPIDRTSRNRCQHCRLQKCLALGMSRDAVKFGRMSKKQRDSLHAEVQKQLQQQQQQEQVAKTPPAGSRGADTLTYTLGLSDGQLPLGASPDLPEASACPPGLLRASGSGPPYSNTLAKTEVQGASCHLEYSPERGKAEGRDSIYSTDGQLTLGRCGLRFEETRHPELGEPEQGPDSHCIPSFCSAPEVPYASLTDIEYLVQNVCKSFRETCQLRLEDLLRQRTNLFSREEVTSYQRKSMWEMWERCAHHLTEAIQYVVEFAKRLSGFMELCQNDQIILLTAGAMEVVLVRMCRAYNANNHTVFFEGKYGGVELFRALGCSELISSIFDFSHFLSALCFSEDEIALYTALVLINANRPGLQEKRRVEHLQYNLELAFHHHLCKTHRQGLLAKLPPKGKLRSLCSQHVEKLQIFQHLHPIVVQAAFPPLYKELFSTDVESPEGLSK
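Schneider cells (Drosophila), stable Gal4 DBD–ROR gamma + UAS-luc; 1 hr cmpd preincubation; Cu2+ induction 700 uM final; 20 hr ambient; luminescence.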
ATXN2 expr inh – ATXN2 expression inhibition. HEK-293 ATXN2-luciferase reporter, luminescence, 24 h. 360,000 tested, 0.72% active. Potency, µM (titrated, usually from 57 µM), for inactives: at the highest dose activity change, negative = inhibition, usual class: inhibitors; also: % is scaled to controls: 0 for no effect and ±100 for the full control effect; nearly all actives have a fitted effect of over 55% in size
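qHTS (up to 57 uM final) was run with 24 h compound exposure of reporter cells at 37 °C. Each well was multiplexed: SteadyGlo luminescence measured ATXN2-luciferase expression after a fluorogenic Gly-Phe-AFC viability readout (25 uM final).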
Numbers without * were called inactive; [ ] = another dose, or the depositor's remark. Calls follow the shape of the dose curve; as a rule, active = well fitted curve in the direction sought with a large enough effect; inconclusive = small, poorly fitted or top-dose-only effect, or another doubt; inactive = no such curve, though single readings can be large; an effect the other way counts as inactive or inconclusive. Potency is read from the fitted curve at half-maximal effect.

Results for Cc1cccc(C)c1NC(=S)N(c1ccccc1)C(C)C ?
TGFb inhibitor: 2%; S2 tox: inactive; HepG2 tox: -2%; VP16 counter: -7%; RORgamma inh: -14%; ATXN2 expr inh: -1%

How did O=C(CCCOc1ccccc1)NC(=S)Nc1ccccc1 do in these assays?
TGFb inhibitor: 14%; S2 tox: inactive; HepG2 tox: 7%; VP16 counter: inconclusive; RORgamma inh: 10µM*; ATXN2 expr inh: -2%

Results for CCCCCOC(=O)c1ccc(Nc2nc(C(=O)OCC)nc3ccccc23)cc1 ?
TGFb inhibitor: -11%; S2 tox: inactive; HepG2 tox: -19%; ATXN2 expr inh: -3%

How did CCC(C(=O)NCCc1ccccc1)n1nc(C)c2sc3ccccc3c2c1=O (centres undefined) do in these assays?
TGFb inhibitor: inconclusive; HepG2 tox: 0%

How did CN1/C(=C\C=O)C(C)(C)c2ccccc21 do in these assays?
TGFb inhibitor: -4%; S2 tox: inactive; HepG2 tox: -10%; VP16 counter: -9%; RORgamma inh: inconclusive; ATXN2 expr inh: -27%

How did O=C(CCl)N=c1sccn1Cc1cccc2ccccc12 do in these assays?
TGFb inhibitor: inconclusive; S2 tox: inconclusive; HepG2 tox: -111%; VP16 counter: inconclusive; RORgamma inh: inconclusive; ATXN2 expr inh: 0.03µM*

What do the screens show for `Cc1ccccc1Cn1c(CN2CCc3ccccc3C2)nc2c1c(=O)n(C)c(=O)n2C`?
TGFb inhibitor: inconclusive; S2 tox: inactive; HepG2 tox: -29%; VP16 counter: -13%; RORgamma inh: -1%; ATXN2 expr inh: -5%

How did COc1ccc(C)c2sc(NC(=O)c3cccc(N4C(=O)CCC4=O)c3)nc12 do in these assays?
TGFb inhibitor: 1%; S2 tox: inactive; HepG2 tox: -4%; VP16 counter: -1%; RORgamma inh: 46%; ATXN2 expr inh: 10%

Results for COC(=O)c1sccc1NC(=S)Nc1cc(C)ccc1OC ?
TGFb inhibitor: -26%; S2 tox: inactive; HepG2 tox: 3%; VP16 counter: 16µM*; RORgamma inh: 8.9µM*

What do the screens show for `O=C(NC(NC(=S)Nc1ccc(Cl)cc1Cl)C(Cl)(Cl)Cl)c1cccc([N+](=O)[O-])c1` (centres undefined)?
TGFb inhibitor: inconclusive; S2 tox: inconclusive; HepG2 tox: 13µM*; VP16 counter: inconclusive; RORgamma inh: inconclusive; ATXN2 expr inh: inconclusive

How did Fc1cc2[nH]c(=S)[nH]c2c(Br)c1N1CCSCC1 do in these assays?
TGFb inhibitor: -13%; S2 tox: inactive; HepG2 tox: 0%; VP16 counter: 13%; RORgamma inh: 11µM*; ATXN2 expr inh: 1%

How did C=CCn1c(C)c(C(C)=O)c(N2CCN(C(c3ccccc3)c3ccccc3)CC2)nc1=S do in these assays?
TGFb inhibitor: inconclusive; S2 tox: inconclusive; HepG2 tox: -24%; VP16 counter: inconclusive; RORgamma inh: 18µM*; ATXN2 expr inh: inconclusive

How did c1ccc(OCCSc2nnc3sc4ccccc4n23)cc1 do in these assays?
TGFb inhibitor: -19%; S2 tox: inactive; HepG2 tox: -7%; VP16 counter: 11µM*; RORgamma inh: 11µM*; ATXN2 expr inh: inconclusive

How did Cc1cccc(NC(=O)CCc2c(C)nc3nc(CNC(=O)c4cccc(F)c4)nn3c2C)c1 do in these assays?
TGFb inhibitor: inconclusive; S2 tox: inconclusive; HepG2 tox: -32%; ATXN2 expr inh: -22%

Results for CCOP(=O)(OCC)C(C#N)=C1SCN(c2ccc(Cl)cc2)CS1 ?
TGFb inhibitor: -4%; S2 tox: inactive; HepG2 tox: -25%; VP16 counter: inconclusive; RORgamma inh: 14µM*; ATXN2 expr inh: -3%

How did CCc1nnc(NC(=O)c2ccc(S(=O)(=O)N(CC)CC)cc2)s1 do in these assays?
TGFb inhibitor: 1%; S2 tox: inactive; HepG2 tox: 16%; VP16 counter: inconclusive; RORgamma inh: -39%; ATXN2 expr inh: 7%
